{
  "source": "PubChem BioAssay (NCATS)",
  "note": "Inconclusive results are not listed. Active and inactive are the calls of the source. Calls come from the whole dose curve.",
  "data": [
    {"experiment": "Natriuretic polypeptide receptor (hNpr1) antagonism - Pilot counterscreen GloSensor control cell line (AID 1347045)", "details": "HEK293 cGMP GloSensor cells, SNP-stimulated luminescence, 20 min; series mostly up to 38.3 µM", "description": "F. Fan, B. F. Binkowski, B. L. Butler, P. F. Stecha, M. K. Lewis, K. V. Wood, Novel genetically encoded biosensors using firefly luciferase. ACS Chem Biol 3, 346-351 (2008).\nPROTOCOL TABLE (as described by Inglese J, Shamu CE and Guy RK. 2007)\nSEQUENCE No. (e.g., 1, 2, 3, etc.); […] (e.g., Cells, Incubation, Reagent, etc.); VALUE and DESCRIPTION.\n1. Cells. Seed 1500 HEK293 cGMP-sensor cells per well in 4uL into Greiner 1536-well white/solid bottom high base, TC plates.\n2. Incubation. Incubate plated cells at 37C in 5% CO2, 95% RH overnight.\n3. Reagent. Add 1uL per well GloSensor reagent from Promega (2% final concentration) or CO2 independent media vehicle control to respective columns of Greiner 1536-well plates.\n4. Incubation. Incubate plated cells at room temperature for 2 h, protect from light.\n5. Compounds. Library compounds and DMSO vehicle control added at 23nL per well, transferred by Pin Tool.\n6. Incubation. Incubate plated cells for 30 min. at room temperature, protect from light.\n7. Detector. GloSensor baseline pre-read luminescence measured using CCD-based camera (Viewlux).\n8. Compound. Add 1uL of sodium nitroprusside (SNP) to 50 uM final concentration to stimulate soluble guanylyl cyclase (GC) or CO2 independent media as vehicle control.\n9. Incubation. Incubate treated cells at room temperature for 20 min., protect from light.\n10. Detector. GloSensor post-SNP luminescence measured using CCD-based camera (Viewlux).\nNOTES (numbers refer to Sequence numbers above; values are from representative experiments)\n1. HEK293 cells expressing GIP/pGS-40F were grown to 85-95% confluence (48-72 h) in T175 culture flasks (CO2 independent media supplemented with 10% FBS, 1% Pen/Strep antibiotics, and 1 ug/mL puromycin). Trypsinize and harvest cells from T175 culture flasks and filter through 40 um cell strainer. Cells counted with Invitrogen Countess (30,000,000 - 50,000,000 cells/flask).\n2. Cells incubated for 24 h. at 37C in 95% RH incubator with metal lid having gas-exchange holes.\n3. Prepare GloSensor Reagent (Promega): Reconstitute GloSensor luciferase substrate by adding 8.2mL Hepes buffer to 250mg substrate, mix well, protect from light and stored at -80C. Prepare a fresh 12% GloSensor solution in CO2 independent supplemented plating media (see above). Mix well and store at ambient temperature, protected from light. 1uL 12% GloSensor Luciferase Reagent added (2% final concentration) to respective columns of 9 x 1536-well Greiner plate with BioRaptr, 1uL CO2 independent plating media added to respective columns as vehicle control with BioRaptr.\n4. Cells incubated for 2 h. at ambient temperature, protected from light with metal lid having gas-exchange holes.\n5. 23nL of LOPAC128 library compounds (7 plates) or DMSO vehicle control transferred to 9 Greiner white/solid bottom high base, TC plates in 7 interplate 1:5 titrations (see Yasgar, A. et al. 2008) with Pintool. Two of the 9 plates are DMSO-only in compound field at beginning and end of compound library-treated plates.\n6. Cells incubated for 30-50 min. at ambient temperature protected from light with metal lid having gas-exchange holes.\n7. Read GloSensor + Antagonist/Compound baseline Luminescence on the ViewLux [Exposure, 30 s; Gain, High; Speed, Slow; Binning, 2X]\n8. SNP solution prepared at 500 mM (in H2O) stock concentration. From this a working dilution was prepared at 300 uM in CO2 Independent media. 1uL of 300 uM SNP (50 uM final concentration) or CO2 Independent media vehicle control dispensed into respective columns of 9 x Greiner 1536-well white/solid bottom, tissue culture plates with BioRaptr.\n9. Cells incubated for 20 min. at ambient temperature, protected from light with metal lid having gas-exchange holes.\n10. Read final luminescence on the ViewLux. [Exposure, 30 s; Gain, High; Speed, Slow; Binning, 2X.]\n[…]", "values": [
      {"smiles": "O=c1[nH]oc2c1CCNC2", "outcome": "inactive"},
      {"smiles": "CC(C)(C)NCC(O)c1ccccc1Cl", "note": "(centres undefined)", "outcome": "inactive"},
      {"smiles": "CCCCC/C=C\\C/C=C\\C/C=C\\C/C=C\\CCCC(=O)NCC(=O)O", "outcome": "inactive"},
      {"smiles": "CC(NC(C)(C)C)C(=O)c1cccc(Cl)c1", "note": "(centres undefined)", "outcome": "inactive"},
      {"smiles": "CC(C)c1cccc(C(C)C)c1O", "outcome": "inactive"},
      {"smiles": "CN1C(=O)CCS(=O)(=O)C1c1ccc(Cl)cc1", "note": "(centres undefined)", "outcome": "inactive"},
      {"smiles": "CCC1(c2ccc(N)cc2)CCC(=O)NC1=O", "note": "(centres undefined)", "outcome": "inactive"},
      {"smiles": "COc1ccc2c(c1OC)C(=O)O[C@H]2[C@@H]1c2cc3c(cc2CCN1C)OCO3", "outcome": "inactive"},
      {"smiles": "O=P1(N(CCCl)CCCl)NCCCO1", "note": "(centres undefined)", "outcome": "inactive"},
      {"smiles": "Cc1ncsc1CCCl", "outcome": "inactive"},
      {"smiles": "NCCc1ccc(O)cc1", "outcome": "inactive"},
      {"smiles": "O=C(O)CCCc1ccc(N(CCCl)CCCl)cc1", "outcome": "inactive"},
      {"smiles": "O=C(CCCN1CCC2(CC1)C(=O)NCN2c1ccccc1)c1ccc(F)cc1", "outcome": "inactive"},
      {"smiles": "CC(C)N(CCC(C(N)=O)(c1ccccc1)c1ccccn1)C(C)C", "note": "(centres undefined)", "outcome": "inactive"}
    ]}
  ]
}
